Source: publication PMC5540273 (PLoS ONE, 2017)

What was measured:
Details in all cases: concentration: 1 μM, replicates: in singlicate; n = 1
[1] = test system: T1, RSK4(Kin.Dom.1-N-terminal)
T1 construct: gene RPS6KA6

[2] = test system: T2, RSK4(Kin.Dom.2-C-terminal)
T2 construct: gene RPS6KA6

S6K1 = test system: S6K1
SBK1 = test system: SBK1
SGK2 = test system: SGK2
SGK3 = test system: SGK3
SGK = test system: SGK
SIK2 = test system: SIK2
SIK = test system: SIK
SLK = test system: SLK
SNARK = test system: T3, SNARK
T3 construct: gene NUAK2

SNRK = test system: SNRK
SRC = test system: SRC
SRMS = test system: SRMS
SRPK1 = test system: SRPK1
SRPK2 = test system: SRPK2
SRPK3 = test system: SRPK3
STK16 = test system: STK16
STK33 = test system: STK33
STK35 = test system: STK35
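Further: KINOMEscan kinase panel screen.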

Row | Compound | %Inh [1] | %Inh [2] | %Inh (S6K1) | %Inh (SBK1) | %Inh (SGK2) | %Inh (SGK3) | %Inh (SGK) | %Inh (SIK2) | %Inh (SIK) | %Inh (SLK) | %Inh (SNARK) | %Inh (SNRK) | %Inh (SRC) | %Inh (SRMS) | %Inh (SRPK1) | %Inh (SRPK2) | %Inh (SRPK3) | %Inh (STK16) | %Inh (STK33) | %Inh (STK35)
1 | COc1cc(Nc2nccc(-c3c(-c4cccc(NC(=O)c5c(F)cccc5F)c4)nn4ccccc34)n2)cc(OC)c1OC [GSK323521] | 0% | 23% | 7% | 17% | 26% | 7% | 22% | 0% | 30% | 25% | 40% | 0% | 22% | 0% | 0% | 21% | 30% | 15% | 11% | 0%
2 | CCCCc1nn2ncccc2c1-c1ccnc(Nc2ccc(N3CCN(C)CC3)cc2)n1 [GW684941] | 0% | 82% | 0% | 30% | 0% | 0% | 24% | 84% | 83% | 69% | 90.2% | 0% | 98.8% | 0% | 63% | 6% | 26% | 86% | 39% | 0%
3 | Cc1cccc(Nc2nc(N[C@H]3CCNC3)ncc2C(N)=O)c1.Cl [GSK2197149] | 30% | 23% | 5% | 42% | 12% | 0% | 0% | 30% | 35% | 30% | 34% | 0% | 85% | 0% | 72% | 0% | 76% | 12% | 40% | 1%
4 | Cn1cc(-c2ccc3c(c2)CCN3C(=O)Cc2cccc(F)c2)c2c(N)ncnc21 [GSK2603358] | 0% | 43% | 12% | 30% | 18% | 2% | 0% | 0% | 4% | 55% | 10% | 0% | 4% | 0% | 0% | 0% | 9% | 13% | 0% | 0%
5 | COc1ccc(-c2coc3ccc(-c4nnc(SCc5ccc(OC)c(C(F)(F)F)c5)o4)cc23)cc1 | 25% | 16% | 0% | 0% | 6% | 28% | 0% | 21% | 10% | 9% | 35% | 21% | 4% | 0% | 8% | 0% | 0% | 17% | 7% | 0%
6 | COc1cc(Nc2nccc(-c3c(-c4cccc(NC(=O)c5c(F)cccc5F)c4)nn4ncccc34)n2)cc(OC)c1OC [GSK327238] | 10% | 6% | 38% | 28% | 0% | 1% | 0% | 26% | 78% | 99.2% | 95.2% | 0% | 99.9% | 98.5% | 38% | 0% | 0% | 67% | 22% | 96.9%
7 | CN(C)Cc1ccc(-c2ccc3c(Nc4ccc(Oc5ccccn5)cc4)ccnc3c2)o1 [GW567148] | 17% | 0% | 5% | 8% | 0% | 0% | 0% | 79% | 99.2% | 31% | 12% | 0% | 36% | 94.5% | 0% | 0% | 0% | 0% | 55% | 66%
8 | Cl.NC(=O)c1cccc(Nc2nccc(Nc3ccc(Oc4c(Cl)cccc4Cl)c(Cl)c3)n2)c1 [GW659009] | 0% | 0% | 0% | 24% | 4% | 0% | 19% | 0% | 90.2% | 0% | 1% | 5% | 18% | 19% | 37% | 0% | 6% | 35% | 0% | 0%
9 | CC(C)(C)c1ccc2nccc(Nc3cccc(O)c3)c2c1 [GW856795] | 0% | 27% | 9% | 0% | 1% | 0% | 15% | 0% | 0% | 55% | 0% | 0% | 96.7% | 0% | 0% | 9% | 20% | 0% | 0% | 0%
10 | CN1CCN(CCCNc2nccc(-c3c(-c4ccc(F)cc4)nn4cc(C(F)(F)F)ccc34)n2)CC1 [GW621581] | 0% | 80% | 1% | 8% | 0% | 0% | 12% | 70% | 0% | 42% | 0% | 0% | 14% | 0% | 26% | 0% | 16% | 0% | 0% | 60%
11 | CNC(=O)c1ccccc1Nc1nc(Nc2ccc(N3CCOCC3)cc2)ncc1Cl.Cl [GSK1576028] | 99.3% | 38% | 97% | 90.5% | 50% | 87% | 97.1% | 92.4% | 99% | 99.5% | 99.2% | 0% | 100% | 67% | 98.1% | 35% | 78% | 99.2% | 98.6% | 50%
12 | Cc1ccc(C(=O)N2CC[C@@H](O)C2)cc1-n1c(C)cc(OCc2ccc(F)cc2F)c(Br)c1=O | 0% | 2% | 0% | 0% | 0% | 0% | 0% | 27% | 4% | 0% | 0% | 0% | 97.7% | 0% | 0% | 0% | 0% | 19% | 2% | 0%
13 | c1ccc(Oc2ccc(Nc3ccnc4cc(-c5ccc(CNCCN6CCOCC6)o5)ccc34)cc2)nc1 [GW567145] | 0% | 0% | 0% | 8% | 0% | 0% | 17% | 78% | 96.4% | 8% | 6% | 0% | 22% | 87% | 0% | 58% | 0% | 2% | 21% | 48%
14 | COc1cccc(C2=C(Nc3ccc(Cl)c(C(=O)O)c3)C(=O)NC2=O)c1 [SB-390769] | 100% | 0% | 2% | 99.9% | 19% | 100% | 0% | 0% | 0% | 16% | 100% | 100% | 0% | 100% | 13% | 0% | 17% | 8% | 0% | 0%
15 | COCCOCCOc1cc2ncc3c4ccc(C#N)cc4[nH]c3c2cc1OC | 90% | 0% | 61% | 81% | 58% | 47% | 89% | 83% | 13% | 45% | 83% | 17% | 14% | 0% | 50% | 24% | 27% | 11% | 24% | 18%
16 | COc1cccc(NC(=O)NC2CCN(c3ccnc(Nc4cc(OC)c(OC)c(OC)c4)n3)C2)c1 (stereo not shown) [GSK1379763] | 0% | 0% | 0% | 15% | 0% | 7% | 0% | 4% | 0% | 42% | 33% | 0% | 10% | 0% | 61% | 0% | 0% | 77% | 0% | 3%
17 | COc1ccc(Nc2nccc(N3CCC(NC(=O)Nc4cccc(OC)c4)C3)n2)cc1 (stereo not shown) [GSK1379742] | 0% | 24% | 0% | 0% | 0% | 0% | 3% | 0% | 0% | 17% | 0% | 0% | 5% | 0% | 12% | 0% | 0% | 0% | 0% | 2%
